The results in this text go back to PubChem BioAssay (NCI).

Each structure is given as a SMILES string. Values joined by “and” are separate entries in the source; they are usually repeats but may differ in a detail not shown here. Identical values can stand only once. About 83,000 compounds went through this panel and 20% of them were active in at least one assay; those are over-represented in the sample as a whole.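 Compound tested at a single concentration for 48 hours in 96-well plates; a percent growth value below 10 was scored as active.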 Active and inactive are the calls of the source.

The test system of the assay is MDA-MB-468 breast. Description: NCI-60 one-dose screen, 48 h (100 = growth as untreated, 0 = no growth, -100 = all killed). As to conditions: 10 µM unless noted.
With `COc1cc(NC(=O)CSc2nc3ccccc3c(=O)n2CCc2ccccc2)cc(OC)c1OC`, the growth was 29.9% (inactive). With `COc1cccc(/C=N/NC(=O)c2cnn3c2NC(c2ccccc2)C3)c1Oc1ccccc1` (stereo not given), the growth is 47.3% (inactive). As to `C[N+]1(C)C2CC[C@@H]1CC(OC(=O)C(O)c1ccccc1)C2` (stereo not given in full), the growth was 103% (inactive). `O=C(Nc1cccc(Cl)c1)c1cc(N=Nc2ccc([N+](=O)[O-])cc2Cl)ccc1O`: the growth was 67.8% (inactive).

With `CC(=O)O[C@H]1CC[C@]2(C)[C@H]3CC=C4[C@@H]5[C@H](C)[C@@H](C)CC[C@]5(C(=O)NCCNCCNCCN)CC[C@@]4(C)[C@]3(C)CC[C@H]2C1(C)C`, the growth was 69.2% (inactive). For `O=C(O)c1c2c(nc3ccccc13)Cc1ccccc1-2`, the growth was 128% (inactive) and 89.3% (inactive). To `CCCCCOc1ccc(C(=O)/C(Br)=C/C(=O)O)cc1` belongs 89.2% (inactive); to `O=C(Nc1ncc(Cc2ccccc2)s1)c1ccc2c(c1)OCCO2`, 28.2% (inactive); to `Cn1c2c(c3ccccc31)CCN1C[C@@H]3CCCC[C@H]3C[C@@H]21`, -16.1% (active). Consider `O=C1/C(=C/c2ccc(OCc3ccccc3)cc2)Oc2cc(OCCN3CCCCC3)ccc21`, for which the growth is 48.3% (inactive). To `C/C(=C\CCc1ccsc1)CC/C=C(\C)CCCN1CCC(CO)CC1` belongs -27.3% (active).

Consider `CCCCCCCCCCCCC1CCCC(C)C1` (stereo not given), for which the growth was 111% (inactive). For `O=C(O)COc1ccc(-c2cssc2=S)cc1`, the growth is 99.5% (inactive).

With `Nc1ccc(C2=NN(C(=O)c3cc(-c4ccc(Cl)cc4)nc4ccccc34)C(c3ccc(Cl)cc3)C2)cc1` (stereo not given), the growth is 7.85% (active).

With `O=C(Nc1ncc(Cc2ccccc2Cl)s1)c1cccs1`, the growth is 33.6% (inactive). To `C(CCCSC1=NCCN1)CCSC1=NCCN1` belongs 92% (inactive).

On to `C=CCCC1(C)NC(=O)NC1=O` (stereo not given), for which the growth is 99.3% (inactive). With `CC(C)(C)c1nn(-c2ccccc2)c2c1CC1(CN2Cc2ccc3c(c2)OCO3)C(=O)c2ccccc2C1=O`, the growth was 111% (inactive). To `Nc1nc(=O)c2ccccc2s1` belongs 109% (inactive).

Consider `O=C(O)/C=C/C(=O)Nc1cccc(Cn2nnc3cc(Cl)c(Cl)cc32)c1`, for which the growth was 94.2% (inactive).

Consider `CCn1nc(C#Cc2c(C)ccc3c(Nc4ccc(Cl)cc4)nccc23)c2c(N)ncnc21`, for which the growth was 27.1% (inactive). Regarding `CCOC(=O)C(=O)C(C(=O)OCC)c1ccccc1` (stereo not given), the growth is 111% (inactive). `COC(=O)/C(CCC=C(C)C)=C1\[C@@H](OC(C)=O)C[C@@]2(C)[C@H]1C[C@@H](O)[C@H]1[C@@]3(C)CC[C@H](NCCO)[C@@H](C)[C@@H]3CC[C@@]12C`: the growth was 104% (inactive). To `CCn1c(Sc2nnc(Nc3ccccc3)s2)nc2c1c(=O)n(C)c(=O)n2C` belongs 91.8% (inactive); to `CCCN(CCC)c1ccc(/C=C/c2ccc3cc(OCC)ccc3n2)cc1`, 74.1% (inactive); to `CNC(=O)c1cccc2cc(Oc3ccnc4cc(OCC5(N)CC5)c(OC)cc34)ccc12`, 74.6% (inactive).

For `COc1ccc(-c2nc3ccccc3n3cccc23)cc1`, the growth is 112% (inactive).

On to `NCCCNc1nc2ccc(Cl)cc2c2c(=O)c3cc(F)ccc3sc12`, for which the growth is 43.3% (inactive). As for `O=c1oc2ccc(F)cc2c(=O)n1-c1ccc(I)cc1F`, the growth is -1.22% (active). Regarding `C[n+]1cccc(NC(=O)c2ccc3ccc4ccc(C(=O)Nc5ccc[n+](C)c5)nc4c3n2)c1`, the growth was -15.9% (active). To `COc1cc(C2CC(=O)Nc3c2ccc2ccccc32)cc(Br)c1OC` (stereo not given) belongs -34.3% (active); to `COc1ccc(-c2nc(SCC(=O)Nc3ccc(C(C)=O)cc3)[nH]c(=O)c2C#N)cc1`, 105% (inactive); to `N#Cc1c2ccccc2c2n1-c1ccccc1OC(c1ccccc1)C2=O` (stereo not given), 65.7% (inactive). As for `COCCCOc1cc(C[C@@H](C[C@H](N)[C@@H](O)C[C@H](C(=O)NCC(C)(C)C(N)=O)C(C)C)C(C)C)ccc1OC`, the growth is 101% (inactive). As for `COc1cc2nc(N3CCC[C@@H](NC4=CC(=O)c5ccccc5C4=O)C3)nc(N)c2cc1OC`, the growth was -51.3% (active). As for `CCCCCCCCn1ccc2cc(NC(=O)Cn3cc(CN4CCOCC4)nn3)ccc21`, the growth was 88.2% (inactive). As to `COc1ccc(/C=N/C2=NNC(C)(c3ccccc3O)N2C(Cc2c[nH]c3ccccc23)C(=O)O)cc1` (stereo not given), the growth is -3.81% (active). `O=C(O)CCCc1ccccc1`: the growth was 109% (inactive).

For `CCCCCN1C=C/C(=C\C(=O)n2ccc3ccccc32)c2ccccc21`, the growth is 73% (inactive).

On to `c1ccc(-n2nnnc2-c2cccc3ccccc23)cc1`, for which the growth is -22.5% (active).
